According to PubChem BioAssay (Tox21):
Records with an inconclusive call do not appear. The source made the active and inactive calls. Unless noted, calls come from the whole dose curve; as a rule, active = well fitted curve in the direction sought with a large enough effect in the repeat runs; inconclusive = weak or mixed curves; inactive = no such curve, though single readings can be large; an effect the other way counts as inactive or inconclusive.

Columns and labels:
[1] = qHTS assay to identify small molecule agonists of the hypoxia (HIF-1) signaling pathway - cell viability counter screen (AID 1224844; calls by dose curve; note: nearly all actives have a fitted effect of over 50% in size)
Outline: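 Luminescent ATP content (CellTiter-Glo, 30 min, room temperature) served as the viability measure in HRE-bla ME-180 cells exposed to compounds for 17 hrs in low-serum medium (0.5% dialyzed FBS).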

[2] = qHTS assay to identify small molecule agonists of H2AX (AID 1224845; active = well fitted activation curve with a large enough effect in the signal ratio in the repeat runs, not every such curve was filed as active; the % refers to the signal ratio)
Outline: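 Phospho-H2AX Ser139 measured by HTRF (ex 320 nm; em 665 and 620 nm) after 24 hr antibody incubation. Compounds, 15 concentrations, 0.76% DMSO, were applied to CHO-K1 cells for 3hr at 37C before lysis.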

[3] = qHTS assay to identify small molecule agonists of H2AX - cell viability counter screen (AID 1224847; calls by dose curve;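 note: wild-type CHO-K1 cells; top concentration of the series differs between compounds; nearly all actives have a fitted effect of over 30% in size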)
Outline: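 After overnight plating of 1000 CHO-K1 cells per well, a 15-concentration compound series was applied for 3 hr at 37C. Luminescence from CellTiter-Glo, read following 30 min at room temperature, reflected cell viability.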

[4] = qHTS RealTime-Glo MT Cell Viability Assay in HepG2 cells - 24 hour (AID 1224867); note: nearly all actives have a fitted effect of over 50% in size
Outline: (§1)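 Real-time, nonlytic viability: 600 HepG2 cells/well mixed with NanoLuc enzyme plus prosubstrate; 5 h settle, compound (DMSO) added by pintool; luminescence monitored over 40 h at 37 C.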

[5] = qHTS RealTime-Glo MT Cell Viability Assay in HEK293 cells - 32 hour (AID 1224868); note: nearly all actives have a fitted effect of over 50% in size; note: potency is the fitted concentration of half-maximal effect; for activity change, negative = cytotoxic: top concentration of the series differs between compounds
Outline: (§2)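 Cells + reagent dispensed (600 cells/well, HEK293) → 5 h at 37 C/5% CO2 → 23 nL compound in DMSO pinned → 40 h at 37 C → luminescence read at 0, 8, 16, 24, 32, 40 h.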

[6] = A CellTox Green Cytotoxicity Assay to monitor cytotoxicity in HEK293 cells - 0 hour (AID 1224869); note: nearly all actives have a fitted effect of over 50% in size
Outline: (§3)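 Each value comes from one timepoint of a single continuous run in which HEK293 cells with CellTox Green were exposed to compound for up to 40 h at 37 C, dye fluorescence rising with cell death.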

[7] = qHTS RealTime-Glo MT Cell Viability Assay in HepG2 cells - 40 hour (AID 1224870); note: nearly all actives have a fitted effect of over 50% in size
Outline: (§4)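 Real-time viability: cells seeded at 600 per well together with NanoLuc and cell-permeant prosubstrate, compounds added after 5 h incubation. Luminescence tracked at 0, 8, 16, 24, 32 and 40 h of exposure.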

[8] = A CellTox Green Cytotoxicity Assay to monitor cytotoxicity in HEK293 cells - 40 hour (AID 1224871); note: nearly all actives have a fitted effect of over 45% in size
Outline: as §3

[9] = qHTS RealTime-Glo MT Cell Viability Assay in HEK293 cells - 16 hour (AID 1224872)
Outline: as §2

[10] = qHTS RealTime-Glo MT Cell Viability Assay in HepG2 cells - 8 hour (AID 1224873); note: nearly all actives have a fitted effect of over 55% in size
Outline: as §4

[11] = qHTS RealTime-Glo MT Cell Viability Assay in HEK293 cells - 40 hour (AID 1224874); conditions: RealTime-Glo luminescence; max response: active compounds read low; note: nearly all actives have a fitted effect of over 50% in size; note: potency is the fitted concentration of half-maximal effect
Outline: (§5)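 qHTS format; HEK293 cells with NanoLuc/prosubstrate reagent, 37 C/5% CO2 for 5 h pre-dosing; compounds 23 nL in DMSO; luminescence at each time point reflects viable cells.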

[12] = A CellTox Green Cytotoxicity Assay to monitor cytotoxicity in HEK293 cells - 24 hour (AID 1224875); note: nearly all actives have a fitted effect of over 45% in size
Outline: as §3

[13] = A CellTox Green Cytotoxicity Assay to monitor cytotoxicity in HepG2 cells - 16 hour (AID 1224876); note: nearly all actives have a fitted effect of over 45% in size
Outline: (§6)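 Continuous culture of HepG2 cells with a membrane-impermeant DNA dye; rising fluorescence marks dead cells. Compound exposure lasted up to 40 h at 37 C, with reads every 8 h from 0 h.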

[14] = qHTS RealTime-Glo MT Cell Viability Assay in HepG2 cells - 32 hour (AID 1224877); note: nearly all actives have a fitted effect of over 55% in size
Outline: as §1

[15] = A CellTox Green Cytotoxicity Assay to monitor cytotoxicity in HepG2 cells - 24 hour (AID 1224878); note: nearly all actives have a fitted effect of over 45% in size
Outline: as §6

[16] = A CellTox Green Cytotoxicity Assay to monitor cytotoxicity in HepG2 cells - 40 hour (AID 1224879); note: nearly all actives have a fitted effect of over 40% in size
Outline: as §6

[17] = qHTS RealTime-Glo MT Cell Viability Assay in HEK293 cells - 0 hour (AID 1224880)
Outline: as §5

[18] = qHTS assay to identify small molecule agonists of the hypoxia (HIF-1) signaling pathway (AID 1224846; active = well fitted activation curve with a large enough effect in the signal ratio in the repeat runs, not every such curve was filed as active; the % refers to the signal ratio)
Outline: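 Measured by blue/green FRET after loading CCF4-AM: beta-lactamase expressed from a hypoxia response element in ME-180 cells. Test agents were delivered in DMSO and left 17 hrs; cells had been plated 5 hrs earlier in low-serum (0.5% dialyzed FBS) medium.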

[19] = qHTS assay to identify small molecule antagonists of the estrogen related receptor (ERR) signaling pathway from Tox21 library (AID 1224848); note: nearly all actives have a fitted effect of over 50% in size
Outline: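 Antagonist-mode screen of the Tox21 10K library in an NTP-provided ERR reporter cell line; 18 h compound exposure at 37 C, luminescence measured with ONE-Glo.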

[20] = qHTS assay to identify small molecule agonists of the estrogen related receptor (ERR) signaling pathway from Tox21 library (AID 1224849; calls by dose curve; note: nearly all actives have a fitted effect of over 15% in size); conditions: ERR reporter cell line, ONE-Glo luciferase, 18 h; at 92.4 µM (top of the series) unless noted
Outline: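 We plated ERR reporter cells, waited 6 h, added compounds in DMSO by pin tool and incubated them 18 h at 37 C. ONE-Glo was then added and luminescence read after 30 min.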
% is set by controls: 0 for no effect and ±100 for the full control effect.

CN1[C@@H]2CC[C@H]1CC(OC(=O)c1c[nH]c3ccccc13)C2 (some centres not stated)
inactive: Potency [1] | Potency [2] | Potency [3] | Potency [4] | Potency [5] | Potency [6] | Potency [7] | Potency [8] | Potency [9] | outcome [10] | max response [11] 4.75% | Potency [12] | Potency [13] | Potency [14] | Potency [15] | Potency [16] | outcome [17]

CC(=O)N(CC(O)CN(C(C)=O)c1c(I)c(C(=O)NCC(O)CO)c(I)c(C(=O)NCC(O)CO)c1I)c1c(I)c(C(=O)NCC(O)CO)c(I)c(C(=O)NCC(O)CO)c1I (configuration not stated)
inactive: Potency [1] | Potency [2] | Potency [3] | Potency [5] | Potency [6] | Potency [7] | Potency [8] | Potency [9] | outcome [10] | Potency [12] | Potency [14] | Potency [15] | Potency [16] | outcome [17]

CCN[C@H]1CN(CCCOC)S(=O)(=O)c2sc(S(N)(=O)=O)cc21
inactive: Potency [1] | Potency [2] | Potency [3] | Potency [4] | Potency [5] | Potency [6] | Potency [7] | Potency [8] | Potency [9] | outcome [10] | max response [11] -0.402% | Potency [12] | Potency [13] | Potency [15] | Potency [16] | outcome [17]

CCOC(=O)CS
inactive: Potency [2] | outcome [18] | Potency [3] | Potency [5] | Potency [6] | Potency [7] | Potency [8] | Potency [9] | outcome [10] | max response [11] -5.88% | Potency [12] | Potency [14] | Potency [15] | outcome [17]

COc1ccccc1N1CCN(CCCNc2cc(=O)n(C)c(=O)n2C)CC1
inactive: Potency [1] | Potency [2] | Potency [19] | activity change, positive = activation [20] 3.63% [at 42.5 µM] | Potency [4] | Potency [5] | Potency [6] | Potency [7] | Potency [8] | Potency [9] | outcome [10] | max response [11] -21.2% | Potency [12] | Potency [14] | Potency [15] | outcome [17]

O=C1CCCCC1C1CCCCC1 (configuration not stated)
inactive: Potency [2] | outcome [18] | Potency [4] | Potency [5] | Potency [6] | Potency [7] | Potency [8] | Potency [9] | outcome [10] | max response [11] 11.8% | Potency [12] | Potency [13] | Potency [14] | Potency [15] | Potency [16]

O=c1oc2c(O)c(O)cc3c(=O)oc4c(O)c(O)cc1c4c23
inactive: activity change, negative = cytotoxicity [1] 0.799% [at 15.8 µM] | activation [18] -0.716% [at 15.8 µM] | activity change, negative = cytotoxicity [3] 0.906% [at 31.6 µM] | activity, negative = inhibition [19] 4.6% [at 19 µM] | activity change, positive = activation [20] 2.5% [at 19 µM] | activity change, negative = cytotoxic [5] -21.3% [at 15.8 µM] | cytotoxicity [6] 10.4% [at 15.8 µM] | activity change, negative = cytotoxic [7] -12.4% [at 15.8 µM] | cytotoxicity increase [8] 16.8% [at 15.8 µM] | activity change, negative = cytotoxicity [9] -3.75% [at 15.8 µM] | viability change, negative = cytotoxic [10] 0.835% [at 15.8 µM] | max response [11] -22.4% | activity change [12] 21.9% [at 15.8 µM, active compounds read high] | activity change, negative = cytotoxic [14] -12.3% [at 15.8 µM] | cytotoxicity [15] 4.4% [at 15.8 µM] | activity change, negative = cytotoxicity [17] -5.71% [at 15.8 µM]

COc1ccc(Nc2ccc(OC)cc2)cc1
inactive: Potency [19] | Potency [4] | Potency [6] | Potency [7] | Potency [8] | outcome [10] | Potency [12] | Potency [13] | Potency [14] | Potency [15] | Potency [16]
active: activity change, positive = activation [20] 38% | Potency [5] 25 µM | Potency [11] 28.1 µM
